According to PubChem BioAssay (NCI):
Compounds without any hit were thinned out: in the full panel of roughly 79,000, 15% have a hit. The source made the active and inactive calls. Rule as the data show it: active = growth inhibition above about 70%; inactive = the rest.

Legend:
[1] = NCI Yeast Anticancer Drug Screen. Data for the rad50 strain (AID 155);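 also: 0% = growth of vehicle-only cultures of the same strain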; details: S. cerevisiae rad50 strain growth inhibition, stronger effect = higher value
Summary of the method: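 Yeast carrying a defined DNA repair defect were exposed to test compounds, and growth was compared with vehicle-treated controls to give percent inhibition.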

[2] = NCI Yeast Anticancer Drug Screen. Data for the mec2-1 strain (AID 157); details: S. cerevisiae mec2-1 strain, stronger effect = higher value
Summary of the method: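 Each compound was tested on mec2-1 yeast, a strain altered in DNA damage repair or cell cycle control. Growth inhibition is reported relative to vehicle.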

[3] = NCI Yeast Anticancer Drug Screen. Data for the sgs1 mgt1 strain (AID 161);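 also: 0% = growth of cultures given vehicle only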; details: S. cerevisiae sgs1 mgt1 strain, stronger effect = higher value
Summary of the method: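 Genetically altered yeast, compound exposure, growth inhibition relative to vehicle.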

[4] = NCI Yeast Anticancer Drug Screen. Data for the cln2 rad14 strain (AID 165);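 also: 0% = growth equal to vehicle treated cultures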; details: S. cerevisiae cln2 rad14 strain, stronger effect = higher value
Summary of the method: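 Test compounds were added to cln2 rad14 yeast cultures; inhibition of growth was then determined by comparison with vehicle treatment.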

[5] = NCI Yeast Anticancer Drug Screen. Data for the bub3 strain (AID 167); details: S. cerevisiae bub3 mutant strain, stronger effect = higher value
Summary of the method: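 Compounds were applied to a genetically altered yeast strain carrying a cell-cycle control defect. Growth inhibition was scored against vehicle-treated controls.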

[6] = NCI Yeast Anticancer Drug Screen. Data for the mlh1 rad18 strain (AID 175); details: S. cerevisiae mlh1 rad18 strain growth inhibition, stronger effect = higher value
Summary of the method: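 Inhibition values reflect reduced growth of mutant yeast versus vehicle-treated controls following compound exposure; the mutations affect DNA damage repair.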

[7] = at 5.0 µM (retest, dose inferred, filed as 0.5)
[8] = at 50.0 µM (retest, dose inferred, filed as 5.0)

Measured: growth inhibition

CCN(CCO)CC1OC(OC)C2OC(C)(C)OC12 (stereo not given)
inactive: [1]; [7] -1% | [1]; at 50.0 µM 10% | [2]; [7] 0% | [2]; at 50.0 µM 2.55% | [3]; [7] -2% | [3]; at 50.0 µM -0.9% | [4]; [7] -3% | [5]; [7] -2% | [5]; at 50.0 µM 24.5% | [6]; [7] -1% | [6]; at 50.0 µM 35.7%
active: [1]; [8] 83% | [2]; [8] 91% | [3]; [8] 84% | [4]; [8] 83% | [4]; at 50.0 µM 85.8% | [5]; [8] 89% | [6]; [8] 90%

CC(/C=C/C(O)=C1/C(=O)CNC1=O)=C\[C@@H](C)[C@H]1O[C@@]2(C)O[C@H](C(=O)[C@@H]3O[C@@]32C)[C@@H]1C
active: [1]; [7] 98% | [1]; [8] 99% | [1]; at 50.0 µM 91.8% | [2]; [7] 99% | [2]; [8] 99% | [2]; at 50.0 µM 94.5% | [3]; [7] 98% | [3]; [8] 98% | [3]; at 50.0 µM 94.2% | [4]; [7] 97% | [4]; [8] 95% | [4]; at 50.0 µM 90.8% | [5]; [7] 98% | [5]; [8] 99% | [5]; at 50.0 µM 93.4% | [6]; [7] 98% | [6]; [8] 98% | [6]; at 50.0 µM 90.3%

CCCCCCCCCCCCOC(=O)CC1CC(C(C)=O)C1(C)C (stereo not given)
active: [4]; at 50.0 µM 84.3%
inactive: [1]; [7] 2% | [1]; [8] -9% | [1]; at 50.0 µM 18.5% | [2]; [7] 0% | [2]; [8] -7% | [2]; at 50.0 µM -20.8% | [3]; [7] 0% | [3]; [8] -7% | [3]; at 50.0 µM 24.1% | [4]; [7] 1% | [4]; [8] -8% | [5]; [7] -3% | [5]; [8] -13% | [5]; at 50.0 µM 11.2% | [6]; [7] 25% | [6]; [8] -4% | [6]; at 50.0 µM 41.2%

CCCCC(O)CCCC
active: [5]; [8] 91%
inactive: [1]; [7] 13% | [1]; [8] 17% | [1]; at 50.0 µM 4.55% | [2]; [7] 14% | [2]; [8] 18% | [2]; at 50.0 µM 8.65% | [3]; [7] -5% | [3]; [8] 9% | [3]; at 50.0 µM 15.8% | [4]; [7] 3% | [4]; [8] 13% | [4]; at 50.0 µM 22.2% | [5]; [7] 43% | [5]; at 50.0 µM 64.2% | [6]; [7] 31% | [6]; [8] 25% | [6]; at 50.0 µM -7.1%

N#Cc1ccc(C2Oc3ccc(Cl)cc3C=C2[N+](=O)[O-])cc1 (stereo not given)
active: [1]; [7] 98% | [1]; [8] 99% | [1]; at 50.0 µM 84.7% | [2]; [7] 100% | [2]; [8] 99% | [2]; at 50.0 µM 75.7% | [3]; [7] 100% | [3]; [8] 99% | [3]; at 50.0 µM 91.2% | [4]; [7] 98% | [4]; [8] 98% | [4]; at 50.0 µM 88.7% | [5]; [7] 98% | [5]; [8] 98% | [5]; at 50.0 µM 75.6% | [6]; [7] 99% | [6]; [8] 99% | [6]; at 50.0 µM 83.3%
